These results are taken from PMC5540273 (PLoS ONE, 2017).

Common to all, as to conditions: concentration: 1 μM, replicates: in singlicate; n = 1
Assay [1] has as its system SGK3.
Assay [2] has as its system SGK.
For assay [3], the system named is SIK2.
Assay [4] concerns SIK.
Assay [5] relates to SLK.
In assay [6] the test system is T1, SNARK.
T1 construct: gene NUAK2

The subject of assay [7] is SNRK.
Assay [8] concerns SRC.
The subject of assay [9] is SRMS.
The test system of assay [10] is SRPK1.
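Also: KINOMEscan kinase panel screen.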

In the case of `Fc1ccc(-c2nn3cccc(F)c3c2-c2ccncc2)cc1` [GW475620], the “%Inh” value in assay [1] came out at 0%; in [2] it was 0%; in [3], 12%; in assay [4], 3%; in [5], 16%; in assay [6], 0%. In addition, the “%Inh” value in assay [7] is 0%; in [8] it was 1%; in assay [9], 0%; in assay [10], 3%.

Consider `Cc1nccc(-c2c(-c3ccc(F)cc3)ncn2CCCN2CCOCC2)n1.Cl` [SB-282975], for which the “%Inh” value turned out to be 39% in [1]; 27% in assay [2]; 0% in assay [3]; 27% in assay [4]; 32% in assay [5]; 42% in assay [6]. Besides, the “%Inh” value in assay [7] amounted to 2%; in [8] it was 26%; in [9] it was 0%; in assay [10] it was 19%.

For the compound `COC(=O)C(Cc1ccccc1)NC(=O)NC1CCN(c2ccnc(Nc3ccc(F)cc3)n2)C1` (centres unmarked) [GSK1379714], the “%Inh” value in [1] is 0%; in assay [2], 2%; in assay [3], 0%; in [4], 0%; in assay [5], 22%; in [6] it was 0%. Besides, the “%Inh” value in assay [7] came to 0%; in assay [8] it was 1%; in assay [9], 5%; in assay [10] it was 15%.

In the case of `COc1cccc(NC(=O)Nc2ccc(C)c(-c3ccc(C(=O)Nc4ccncc4)cc3)c2)c1` [GSK1398474], the “%Inh” value in [1] is on record as 11%; in assay [2], 0%; in assay [3] it was 0%; in assay [4] it was 10%; in [5], 7%; in assay [6], 13%. For the same compound, the “%Inh” value was found to be 3% in assay [7], 31% in [8], 0% in assay [9] and 31% in assay [10].

As to `Cn1cncc1C(=O)NC1CCN(c2ccnc(Nc3ccc(F)cc3)n2)C1` (centres unmarked) [GSK1379717], the “%Inh” value was 0% in [1]; 14% in [2]; 0% in assay [3]; 0% in [4]; 0% in assay [5]; 0% in assay [6]. The “%Inh” value is 0% in [7], 0% in [8], 0% in assay [9] and 100% in assay [10].

As for `CNC(=O)c1ccc(C)c(-n2c(C)cc(OCc3ccc(F)cc3F)c(Br)c2=O)c1`, the “%Inh” value in [1], in [2], in assay [3], in assay [4], in assay [5] and in assay [6] was 0% in each case. Also, the “%Inh” value is given as 0% in assay [7], 0% in assay [8], 0% in assay [9] and 14% in assay [10].

For the compound `COc1ccc(Nc2nccc(-c3ccc(NC(=O)c4cc5cc(F)ccc5[nH]4)cc3)n2)cc1` [GSK1229496], the “%Inh” value is 1% in assay [1]; 0% in [2]; 0% in [3]; 0% in assay [4]; 0% in assay [5]; 0% in assay [6]. In addition, the “%Inh” value worked out at 0% in assay [7], 0% in assay [8], 7% in assay [9] and 10% in [10].

In the case of `COc1cccc(CNC(=O)NC2CCN(c3ccnc(Nc4ccc(F)cc4)n3)C2)c1` (centres unmarked) [GSK1379723], the “%Inh” value in [1] is 0%; in assay [2] it was 0%; in assay [3], 14%; in assay [4], 0%; in assay [5] it was 15%; in assay [6] it was 0%. Besides, the “%Inh” value in [7] came out at 0%; in assay [8], 0%; in [9] it was 0%; in [10], 33%.

For the compound `COc1nccc(-c2c(-c3ccc(F)cc3)ncn2CCCN2CCOCC2)n1` [SB-282852], the “%Inh” value in assay [1] worked out at 0%; in [2] it was 13%; in assay [3], 0%; in assay [4], 0%; in assay [5], 30%; in [6], 0%. Moreover, the “%Inh” value in assay [7], in assay [8], in [9] and in assay [10] was 0% in each case.

As to `CSc1ccc(-c2nc3n(c2-c2ccncc2)CCC3)cc1` [SKF-105561], the “%Inh” value in assay [1] turned out to be 6%; in assay [2], 0%; in assay [3], 0%; in [4], 0%; in assay [5] it was 7%; in [6], 0%. For the same compound, the “%Inh” value in assay [7] was 18%; in assay [8], 0%; in [9], 13%; in assay [10] it was 2%.

On to `O=c1cc(N2CCOCC2)nc2n(Cc3cccc(Cl)c3Cl)c3ccccc3n12` [GSK2299009], for which the “%Inh” value is reported as 4% in assay [1]; 31% in assay [2]; 18% in assay [3]; 16% in assay [4]; 39% in [5]; 16% in assay [6]. In addition, the “%Inh” value in assay [7] is listed as 0%; in assay [8] it was 0%; in [9] it was 0%; in assay [10], 19%.

Regarding `Cc1cccc2c(-c3ccncn3)c(-c3ccc(F)cc3)nn12` [GW515532], the “%Inh” value in assay [1] turned out to be 2%; in assay [2] it was 12%; in assay [3] it was 39%; in assay [4], 0%; in assay [5], 13%; in assay [6] it was 0%. Further, the “%Inh” value in assay [7] is given as 0%; in assay [8], 0%; in [9] it was 0%; in assay [10], 33%.

Regarding `Cc1ccc(NC(=O)Nc2ccccc2F)cc1-c1ccc(C(=O)Nc2ccncc2)cc1` [GSK1398477], the “%Inh” value in assay [1] came to 0%; in [2], 0%; in [3], 22%; in assay [4] it was 15%; in assay [5], 34%; in assay [6], 0%. Further, the “%Inh” value in assay [7] came to 0%; in assay [8], 27%; in assay [9], 0%; in [10], 52%.

With `Cc1c(Cn2c3ccccc3n3c(=O)cc(N4CCOCC4)nc23)cccc1C(F)(F)F` [GSK2306394], the “%Inh” value in [1] is listed as 0%; in [2], 15%; in [3], 0%; in assay [4] it was 0%; in [5], 5%; in assay [6], 0%. Also, the “%Inh” value is reported as 0% in assay [7], 1% in assay [8], 0% in assay [9] and 41% in [10].

As for `Cc1ccc(-c2nc(Nc3ccncc3)c3ccccc3n2)s1` [GSK189015], the “%Inh” value in [1] was 47%; in assay [2], 5%; in assay [3] it was 16%; in [4], 0%; in assay [5], 9%; in assay [6], 74%. Also, the “%Inh” value was found to be 3% in assay [7], 13% in [8], 3% in [9] and 38% in assay [10].

`COC(=O)C(NC(=O)NC1CCN(c2ccnc(Nc3ccc(F)cc3)n2)C1)c1ccccc1` (centres unmarked) [GSK1379712]: the “%Inh” value in assay [1] is given as 2%; in assay [2], 2%; in assay [3], 3%; in [4] it was 0%; in [5] it was 4%; in assay [6] it was 5%. Besides, the “%Inh” value in assay [7], in [8], in assay [9] and in assay [10] was 0% each time.

`FC(F)(F)c1ccccc1-c1cc(-c2c[nH]nc2-c2ccccn2)ccn1` [GW679396]: the “%Inh” value in [1] is listed as 1%; in assay [2], 0%; in assay [3], 0%; in assay [4], 0%; in [5], 15%; in assay [6] it was 0%. The “%Inh” value in assay [7] was found to be 0%; in assay [8], 0%; in assay [9], 0%; in [10], 3%.
